# Inconclusive results are not listed. Where a call stands in place of a potency, no number is given. Calls of active or inactive are those of the source. Calls follow the shape of the dose curve; as a rule, active = well fitted inhibition curve with a large enough effect in the signal ratio in the repeat runs (not every such curve was filed as active); inconclusive = weak or mixed curves, or effect the other way; inactive = flat fitted curve, though single readings scatter; the % refers to the signal ratio.
# Assay: cAMP Responsive Elements (CRE) small molecule antagonists, cell-based qHTS assay (AID 1963591)
# Conditions: CRE-bla HEK293T, beta-lactamase FRET ratio; series mostly up to 92.4 µM
# Excerpt: U.S. Tox21 Program National Center for Advancing Translational Sciences [NCATS] Division of Preclinical Innovation [DPI] U.S. Environmental Protection Agency [EPA] National Institutes of Environmental Health Sciences [NIEHS] National Toxicology Program [NTP] U.S. Food and Drug Administration [FDA] Tox21 Assay Overview: CREB (cyclic-AMP Responsive Element Binding Protein) is a cellular transcription factor. It binds to certain DNA sequences called cAMP Responsive Elements (CRE) and regulates the transcription of the genes. […] This cell line can be used to find agonists/antagonists of the cyclic AMP signaling pathway. The activation of the report gene under culture conditions can be detected by fluorescence intensity. This cell line has been used to screen the Tox21 10K compound library to […].
# Tox21 Assay Protocol Summary: CRE-bla Hek 293T cells were suspended in assay medium (DMEM containing 10% dialyzed FBS, 0.1 mM NEAA, 1 mM sodium pyruvate and 25 mM HEPES) and dispensed at 2,000 cells/4 uL /well into 1536-well black wall/clear bottom plates using a Multidrop Combi (ThermoFisher Scientific, Waltham, MA) dispenser. After the assay plates were incubated at 37 C/5% CO2 for 18 hrs, 23 nL of compounds dissolved in DMSO, positive controls or DMSO only was transferred to the assay plate by a pintool workstation (Kalypsys, San Diego, CA), followed by addition of 1 […] uL of 1.25uM NKH477 (0.25 uM as final concentration) in assay medium using a Flying Reagent Dispenser (Aurora Discovery, San Diego, CA). The plates were incubated at 37 C and 5% CO2 for 3 hrs. Then 1 uL of LiveBLAzer B/G FRET substrate (Invitrogen, Carlsbad, CA) was added to each well using Bioraptr Flying Reagent Dispenser (FRD, Aurora Discovery, San Diego, CA). The plates were incubated at room temperature for 2 h.
# Potency is read from the fitted curve at half-maximal effect.
row,SMILES,Potency
1,c1ccc([C@H]2CN3CCSC3=N2)cc1,inactive
2,COc1cc(C(=O)NCCCCCC(=O)O)cc(OC)c1OC,inactive
3,CC(=O)OCC(=O)[C@@]1(O)CCC2C3CCC4=CC(=O)CC[C@]4(C)C3[C@@H](O)C[C@@]21C (stereo not given in full),inactive
4,O=C(CS)Nc1ccccc1,inactive
5,CC(C)CC(C)CC(C)CC(C)COC(=O)c1ccccc1C(=O)OCC(C)CC(C)CC(C)CC(C)C (stereo not given),inactive
6,COc1cc(S(=O)(=O)O)c(C)cc1N=Nc1c(O)ccc2cc(S(=O)(=O)O)ccc12,inactive
7,O=C(OCC(COC(=O)c1ccccc1)(COC(=O)c1ccccc1)COC(=O)c1ccccc1)c1ccccc1,inactive
8,O=C(O)c1c(Cl)cccc1Cl,inactive
9,CNC(=O)N(c1ccccc1)c1ccccc1,inactive
10,COC(=O)C1=C(C)NC(C)=C(C(=O)OC(C)(C)CN(C)CCC(c2ccccc2)c2ccccc2)C1c1cccc([N+](=O)[O-])c1 (stereo not given),inactive
11,COc1cc(C)ccc1C(C)C,inactive
12,CCN(CC)CCNc1ccc(CNC=O)c2sc3ccc(OC)cc3c(=O)c12,21.7 µM (active)
13,CCN(CC)CCOC(=O)C1(c2ccccc2)CCCC1,inactive
14,O=C(O)C(Cc1cc(I)c(O)c(I)c1)c1ccccc1 (stereo not given),inactive
15,O=C1OC(=O)C2C3C=CC(C3)C12 (stereo not given),inactive
16,O=[N+]([O-])c1ccc2[nH]ncc2c1,inactive
17,CCOC(=O)[C@H](CCc1ccccc1)N[C@@H](C)C(=O)N1CCC[C@H]1C(=O)O,inactive
18,Cc1ccc2sc3cccc(C)c3c2c1,inactive
19,CCOC(=O)C1CC(=O)C(=C(O)C2CC2)C(=O)C1 (stereo not given),inactive
20,O=[N+]([O-])c1ccc(CO)cc1,inactive

row,SMILES,Potency
1,COc1ccccc1OC(=O)Oc1ccccc1OC,inactive
2,CC(C)(C)c1cc(C=O)cc(C(C)(C)C)c1O,inactive
3,O=C1C=CCCC1,inactive
4,CCCCCCCCCCCCCCCCOP(=O)([O-])OCC[N+](C)(C)C,inactive
5,Cc1cn[nH]c1,inactive
6,Cc1cnc(C)c(C)n1,inactive
7,CCCCC(=O)O[C@]1(C(=O)CO)[C@H](C)C[C@H]2[C@@H]3CCC4=CC(=O)C=C[C@]4(C)[C@@]3(F)[C@@H](O)C[C@@]21C,inactive
8,CCCCCCCCCCCCSC,inactive
9,CC(C)(C)NC[C@H](O)COc1cccc2c1CCCC2=O,inactive
10,COC(=O)CCCCCCCCC(=O)OC,inactive
11,O=C(Cn1ccnc1[N+](=O)[O-])NCCO,inactive
12,CC(C)C(O)C(C)(C)CO (stereo not given),56.2 µM (active)
13,CCC(C)c1nccnc1OC (stereo not given),inactive
14,CCN(CC)C(=O)N1CCN(C)CC1,inactive
15,CC(C)(C)C(=O)NCCCC(=O)O,inactive
16,CC(C)CCCC(C)(C)O,inactive
17,O=C(CCCCC(=O)Nc1c(I)cc(I)c(C(=O)O)c1I)Nc1c(I)cc(I)c(C(=O)O)c1I,inactive
18,C#CCOC(=O)[C@@H](C)Oc1ccc(Oc2ncc(Cl)cc2F)cc1,inactive
19,O=CN1CCCCC1,inactive
20,COC(=O)CCCCC(CCSS/C(CCO)=C(\C)N(C=O)Cc1cnc(C)nc1N)SC(C)=O (stereo not given),inactive
